Screening results as filed in PubChem.
In the library only some 8.7% were active in any assay of this set; here they are far more common.
ALOX12 inh: blocks human arachidonate 12S-lipoxygenase | Potency, µM (highest dose often 108 µM), for the others: at the top dose activity change, negative = inhibition, usual class: inhibitors | purified 12hLO, xylenol orange hydroperoxide absorbance | 1.1% of 580,000 active | AID 1671190 | P18054; further: on the % scale 0 is the no-effect control and ±100 the full control effect
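Purified human 12hLO (150 nM final) in 25 mM Hepes, 0.01% Triton X-100, pH 7.0 was preincubated 15 min at room temperature with compound. Then 40 uM arachidonic acid was added, 30 min. Hydroperoxide was read by Fe-XO absorbance ratio 573/405 nm.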
JMJD2A Tudor: blocks the human JMJD2A Tudor domain | Potency, µM (highest dose often 114 µM), inactives show at the highest dose activity change, negative = inhibition, actives largely listed as inhibitors | O75164 | AlphaScreen JMJD2A-Tudor / H3K4me3 peptide binding | 4.4% of 390,000 active; further: on the % scale 0 is the no-effect control and ±100 the full control effect; nearly all actives have a fitted effect of over 50% in size
BAZ2B block: blocks human BAZ2B | AlphaScreen BAZ2B-H3K14Ac peptide displacement | Potency, µM (titrated, usually from 114 µM), without a hit: at the top dose activity change, negative = inhibition, actives largely listed as inhibitors | 4.4% of 360,000 active; further: on the % scale 0 is the no-effect control and ±100 the full control effect; nearly all actives have a fitted effect of over 60% in size
Target sequence (Q9UIF8 whole entry, looked up): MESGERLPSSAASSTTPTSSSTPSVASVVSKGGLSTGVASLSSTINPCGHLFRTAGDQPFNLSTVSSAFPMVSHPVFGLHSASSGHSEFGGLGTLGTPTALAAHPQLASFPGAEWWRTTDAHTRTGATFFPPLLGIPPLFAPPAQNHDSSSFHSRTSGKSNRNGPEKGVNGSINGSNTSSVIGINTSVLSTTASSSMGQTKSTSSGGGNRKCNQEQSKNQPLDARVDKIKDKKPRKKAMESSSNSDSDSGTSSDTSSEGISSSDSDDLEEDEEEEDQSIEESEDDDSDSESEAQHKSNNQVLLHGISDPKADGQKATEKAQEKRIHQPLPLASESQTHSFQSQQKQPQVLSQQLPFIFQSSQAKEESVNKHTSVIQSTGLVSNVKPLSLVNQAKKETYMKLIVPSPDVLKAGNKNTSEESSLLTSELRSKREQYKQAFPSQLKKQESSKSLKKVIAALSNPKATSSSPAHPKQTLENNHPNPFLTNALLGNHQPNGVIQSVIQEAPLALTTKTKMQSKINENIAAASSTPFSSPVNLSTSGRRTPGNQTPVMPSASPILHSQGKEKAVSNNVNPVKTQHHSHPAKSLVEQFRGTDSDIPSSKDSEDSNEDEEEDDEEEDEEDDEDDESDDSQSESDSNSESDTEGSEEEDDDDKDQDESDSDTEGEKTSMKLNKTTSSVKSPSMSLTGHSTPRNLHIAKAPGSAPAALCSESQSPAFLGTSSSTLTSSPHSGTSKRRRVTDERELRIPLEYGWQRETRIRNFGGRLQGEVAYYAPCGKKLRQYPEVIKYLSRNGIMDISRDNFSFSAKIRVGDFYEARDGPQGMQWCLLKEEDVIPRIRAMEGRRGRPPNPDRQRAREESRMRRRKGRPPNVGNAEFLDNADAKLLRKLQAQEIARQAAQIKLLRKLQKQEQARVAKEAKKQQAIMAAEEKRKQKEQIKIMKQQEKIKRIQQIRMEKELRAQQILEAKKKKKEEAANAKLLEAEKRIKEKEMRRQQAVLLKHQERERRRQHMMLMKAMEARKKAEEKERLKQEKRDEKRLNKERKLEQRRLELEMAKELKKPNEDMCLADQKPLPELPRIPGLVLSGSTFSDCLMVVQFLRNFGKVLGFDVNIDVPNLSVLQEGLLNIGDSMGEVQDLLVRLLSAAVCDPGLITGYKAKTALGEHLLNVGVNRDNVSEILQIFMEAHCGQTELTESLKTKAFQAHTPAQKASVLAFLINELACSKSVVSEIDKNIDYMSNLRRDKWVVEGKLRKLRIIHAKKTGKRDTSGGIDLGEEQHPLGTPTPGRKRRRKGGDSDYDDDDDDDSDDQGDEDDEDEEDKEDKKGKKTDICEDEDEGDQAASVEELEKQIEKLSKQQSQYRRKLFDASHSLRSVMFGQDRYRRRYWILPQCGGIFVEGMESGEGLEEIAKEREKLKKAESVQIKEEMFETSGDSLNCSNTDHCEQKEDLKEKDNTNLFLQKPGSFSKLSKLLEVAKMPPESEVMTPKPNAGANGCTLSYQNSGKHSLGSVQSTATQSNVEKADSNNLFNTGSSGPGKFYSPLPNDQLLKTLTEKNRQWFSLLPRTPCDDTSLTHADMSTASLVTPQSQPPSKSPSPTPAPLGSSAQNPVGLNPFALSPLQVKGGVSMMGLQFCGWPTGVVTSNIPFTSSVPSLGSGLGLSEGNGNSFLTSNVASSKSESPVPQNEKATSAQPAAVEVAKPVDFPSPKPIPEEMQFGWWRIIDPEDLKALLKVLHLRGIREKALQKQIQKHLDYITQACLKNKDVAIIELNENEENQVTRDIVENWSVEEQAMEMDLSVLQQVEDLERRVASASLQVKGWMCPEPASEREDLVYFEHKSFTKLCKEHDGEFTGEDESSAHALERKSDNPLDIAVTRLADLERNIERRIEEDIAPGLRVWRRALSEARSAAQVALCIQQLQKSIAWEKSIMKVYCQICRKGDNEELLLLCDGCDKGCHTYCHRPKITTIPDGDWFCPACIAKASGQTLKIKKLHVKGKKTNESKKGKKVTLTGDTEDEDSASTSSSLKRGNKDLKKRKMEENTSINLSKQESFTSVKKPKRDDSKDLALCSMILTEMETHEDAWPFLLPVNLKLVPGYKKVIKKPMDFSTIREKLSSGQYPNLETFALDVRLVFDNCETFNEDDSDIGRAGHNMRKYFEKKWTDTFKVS
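Protein-peptide AlphaScreen: BAZ2B 50 nM, b-H3K14Ac 50 nM, 1x PBS pH 7.4 + 0.01% Tween-20. Preincubation 30 min RT; cpd 30 min RT (top 110 uM); beads 20 min RT, light-protected.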
Sfp PPTase inh: Sfp phosphopantetheinyl transferase inhibition; 3.5% of 310,000 active; Potency, µM, inactives show largest response in the series, negative = inhibition, usual class: inhibitors; Biochemical Sfp PPTase activity, qHTS; Q9F4F7;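 further: the enzyme is Sfp with the accession as filed and its product quenches rhodamine fluorescence; 0% = enzyme reaction without inhibitor and -100% = no enzyme wells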
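Compounds were incubated with enzyme (final 15 nM) for 15 min at room temperature before substrate addition started the reaction. Fluorescence at 525 nm excitation, 598 nm emission was recorded immediately and after 30 minutes.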
HP1b binding inh: inhibitors of HP1-beta chromodomain binding to methylated histone tails | P83916 | AlphaScreen HP1-beta / biotin-H3K9me3 peptide binding | Potency, µM (doses to about 114 µM), without a hit: at the highest dose activity change, negative = inhibition, most hits filed as inhibitors | 0.56% of 390,000 active; further: nearly all actives have a fitted effect of over 70% in size
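HP1-beta protein (50 nM final) preincubated 30 min at room temperature with biotinylated H3(1-18)K9me3 peptide (50 nM) in PBS pH 7.4, 0.01% Tween-20, then compound added for 30 min. AlphaScreen streptavidin donor/nickel chelate acceptor beads (10 ug/mL final), 30 min dark, luminescence read.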
G9a block: blocks human histone lysine methyltransferase G9a. AID 504332. G9a H3K9 monomethylation, AlphaScreen, 2 h. 8.8% of 350,000 active. Potency, µM (highest dose often 102 µM), for the others: at the highest dose activity, negative = inhibition, most hits filed as inhibitors; further: on the % scale 0 is the no-effect control and ±100 the full control effect; nearly all actives have a fitted effect of over 75% in size
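Compounds were preincubated with 20 nM G9a for 15 min, after which biotinylated H3K9 peptide (500 nM) and SAM (20 uM) started a 2 h room-temperature reaction. Monomethylated product was quantified by antibody-based AlphaScreen chemiluminescence.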
* = called active by the depositor; i = inactive; ? = inconclusive; / = not tested or not shown; ! = not active in a repeat; [ ] = remark or other dose. The call rests on the fitted dose curve; in most records, active means well fitted curve in the direction sought with a large enough effect; inconclusive means small, poorly fitted or top-dose-only effect, or another doubt; inactive means no such curve, though single readings can be large; an effect the other way counts as inactive or inconclusive. Potency means the concentration at half of the fitted maximal effect.

SMILES	ALOX12 inh	JMJD2A Tudor	BAZ2B block	Sfp PPTase inh	HP1b binding inh	G9a block
CC(C)(C)n1nnnc1C(c1cc2cc3c(cc2[nH]c1=O)OCO3)N1CCN(c2ccccc2)CC1 (configuration not stated)	-20.5%	-17.3%	-6.7%	-8.5%	17.3%	-9.7%[2.33 µM]
COc1ccc(NC(=O)c2ccc(NC(=O)CN3CCN(c4ccccc4)CC3)cc2)cc1	18.0%	-9.8%	/	/	55.3%	/
Cc1cnc(C2CCC2)n1CC1CCN(C(=O)CCc2ccccc2)CC1	76.3%	/	/	/	/	/
CCSc1nc2n(n1)C(c1ccccc1Cl)C1=C(CCCC1=O)N2 (configuration not stated)	16.2%	/	/	/	/	/
COc1cc(/C=C/C(=O)O)cc(S(=O)(=O)N2CCc3ccccc3C2)c1OC	-19.2%	-4.9%	-35.5%	-3.4%	32.2%	89.1µM*
Cc1cc(C)cc(CN2CCC3(CC2)Cc2ccccc2CNC3=O)c1	-0.8%[6.33 µM]	/	/	/	/	/
COc1ccc(CCCc2nnc(SCC(=O)Nc3ccc(OC)cc3)o2)cc1	?	28.2µM*!	3.0%	3.4%	-4.7%	?
Cc1ccc(C(=O)N/C(=C\c2sccc2C)C(=O)NCc2ccco2)cc1	6.1%	-15.9%	7.5%	-4.6%	12.7%	-4.8%[59 µM]
CCn1nc(C(=O)Nc2nc(-c3ccccn3)cs2)c2ccccc2c1=O	i	-28.4%	-0.2%	/	14.6%	-8.2%[12.7 µM]
Cn1c(=O)c2c(nc(NCCO)n2Cc2ccc(Cl)cc2)n(C)c1=O	0.2%	/	/	/	/	/
CCCSc1cc(N2CCCC2)nc(-c2ccccc2)n1	7.6%	121.0%	26.1%	14.9%	144.6%	95.1%
CNC(=S)N(CCc1c(C)[nH]c2ccc(F)cc12)Cc1ccco1	106.1%	?	?	3.1%	-13.0%	70.8µM*
CCNc1nc(NC(N)=S)nc(NC(C)(C)C)n1	?	-5.1%	0.9%	31.6µM*	?	3.55µM*
O=C(O)C(C(=O)/C=C/c1ccco1)=C1SCCS1	300.2%	56.2µM*	50.1µM*	28.2µM*	70.8µM*	?
O=C(COc1c(Br)cc(Br)cc1Br)N/N=C/c1ccco1	/	-13.5%	-38.3%	5.6%	50.3%	6.1%[0.501 µM]
CCOC(=O)CNC(=O)CN1CCCN(S(=O)(=O)c2ccc(Br)s2)CC1	?	-14.2%	5.7%	-20.6%	33.7%	50.1µM*
CCn1nc(C)cc1-c1nn2c(-c3ccc(F)cc3)nnc2s1	17.1%	/	/	/	/	/
CC(C)(C)c1cc(CNC2CS(=O)(=O)C[C@@H]2O)cc(C(C)(C)C)c1O (some centres not stated)	0.0%	-22.6%	?	12.5%	37.8%	17.8µM*
S=C(NNc1ccc2ccccc2c1)NC1CCCCC1	?	3.98µM*	8.91µM*	7.3%	28.2µM*	11.2µM*
Cc1cc(C)n(CCc2nc(-c3cc4ccccc4o3)cs2)n1	?	-2.1%	/	-27.1%	13.8%	16.2%[59 µM]
CCOc1ccc(C(C)NC(=O)Cc2nc(-c3cccs3)oc2C)cc1OCC (configuration not stated)	18.1%	/	/	/	/	/
CCN1CCN(C(=S)NCCc2ccccc2)CC1	-23.6%	3.16µM*	79.4µM*	-26.3%	?	?
CN1C(=O)N(C)c2ccc(Br)c3cccc1c23	0.8%	44.7µM*	6.9%	-1.6%	29.1%	21.9%
O=C1NC2(CCN(CC3CCCC3)CC2)Oc2ccccc21	25.1µM*	/	/	/	/	/
COC(=O)c1cc2n(n1)CCCN(C(=O)C1CCCCn3nnnc31)C2 (configuration not stated)	-1.8%	/	/	/	/	/
SMILES	ALOX12 inh	JMJD2A Tudor	BAZ2B block	Sfp PPTase inh	HP1b binding inh	G9a block
Cc1c(C(=O)OCc2ccccc2)[nH]c2c1C(=O)CC(c1ccco1)C2 (configuration not stated)	/	25.1µM*	50.1µM*	39.8µM*	70.8µM*	?
COc1ccc(N2CCN(C3(c4ccccc4)C(=O)c4ccccc4C3=O)CC2)cc1	-1.3%	8.91µM*	7.08µM*	/	12.6µM*	8.91µM*
CCCC(=O)NC(c1ccco1)c1c(O)ccc2ccccc12 (configuration not stated)	-6.6%	-34.5%	-27.3%	-6.3%	-5.2%	12.6µM*
Cc1ccc(-n2c(-c3cccc(C)c3)n[nH]c2=S)cc1	?	20µM*	-27.8%	-7.6%	-7.9%	-126.8%
CCCCCCC12C(=Cc3cc4c(cc31)OCCO4)c1cc(OC)c(OC)cc1C(CC(=O)O)N2C(=O)OC (configuration not stated)	39.8µM*	/	/	/	/	/
Cc1ccccc1-n1ccnc1SCC(=O)O	?	-12.4%	-21.0%	4.8%	25.1%	-15.1%
Cc1cc(C(=O)N2CCCCCCNC(=O)[C@@H]3C[C@@H](c4nc(-c5cccnc5)no4)C[C@@H]32)n(C)n1	29.2%	/	/	/	/	/
O=C(CCc1nnn2c1CN(C(=O)Nc1cccc(F)c1)CC2)NC1CC1	34.0%	/	/	/	/	/
CCC(=S)/C=C1\Sc2ccccc2N1CCCS(=O)(=O)O	?	28.2µM*	?	-103.8%	?	/
COc1cccc(C(=O)NCCS(=O)(=O)NCc2ccccn2)c1	-13.1%	2.51µM*	-2.6%	/	-2.5%	?
CCOc1cc(CNC2CCCC2)cc(Cl)c1OCc1ccc(F)cc1	?	0.0%	10.6%	39.8µM*	12.5%	-2.8%[12.7 µM]
CN1C(=O)C(=O)/C(=C(/O)c2ccc(Br)cc2)C1c1ccc(Cl)cc1 (configuration not stated)	?	-15.1%	-16.5%	22.6%	37.1%	-1.5%[0.501 µM]
COc1cc(NC(=S)NCc2ccco2)cc(OC)c1OC	2.6%	-12.7%	-28.2%	-6.2%	18.9%	-19.8%[59 µM]
Cn1c(=O)c(-c2cccc(Cl)c2)c(O)c2ccccc21	199.4%	4.3%	/	/	37.4%	/
CCCCc1ccc(NC(=O)CSC2=C(C#N)C(c3ccco3)C3=C(CCCC3=O)N2)cc1 (configuration not stated)	-49.0%	-35.1%	?	7.94µM*	4.5%	-9.0%[12.7 µM]
CCOC(=O)c1cc(S(=O)(=O)N2CCN(c3ccc(F)cc3)CC2)[nH]n1	-4.9%	-21.1%	?	/	7.3%[57 µM]	28.2µM*
COc1cc2c(cc1OC)/C(=C/C(=O)N1CCOCC1)NC(C)(C)C2	?	?	-17.0%	?	2.4%	?
CCOC(=O)c1ccc(-c2ccc(/C=N/NC(=O)CN(c3cccc(C)c3)S(C)(=O)=O)o2)cc1	0.1%	-19.0%	-35.2%	9.9%	26.1%	7.94µM*
C=CCNCc1ccccc1OCc1ccc(C)cc1	6.9%	/	/	/	/	/
O=CN1CCc2scc[n+]2-c2ccccc21	0.0%	-25.2%	-6.0%	31.6µM*	27.2%	?
O=C(c1c[nH]c2ccccc12)C(O)C(c1ccccc1)N1CCOCC1 (configuration not stated)	0.0%	-4.5%	4.8%	26.5%	11.9%	24.6%[59 µM]
O=C(CSc1ncnc2scc(-c3ccccc3)c12)N1CCN(Cc2ccc3c(c2)OCO3)CC1	4.7%	?	?	-16.7%	?	44.7µM*
COC(=O)CCc1sc(Nc2ccc(OC)cc2)nc1-c1ccc(OC)cc1	-17.3%	?	-34.3%	/	-15.5%	8.91µM*
CC(C)c1ccc(/C=C2\SC(=S)N(CCC(=O)NCCCn3ccnc3)C2=O)cc1	-21.5%	?	?	-1.3%	2.2%	/
